Results from PubChem BioAssay (NCATS).
Inconclusive results are not listed. A call without a number means that no potency is given here. Values without a mark were called inactive. Activity calls are given as the source filed them. Unless noted, calls follow the shape of the dose curve; as a rule, active = well fitted curve in the direction sought with a large enough effect; inconclusive = small, poorly fitted or top-dose-only effect, or another doubt; inactive = no such curve, though single readings can be large; an effect the other way counts as inactive or inconclusive.

Columns and labels:
[1] = biological target: Protein phosphatase 1D (Homo sapiens) (UniProt O15297); experiment: RapidFire Mass Spectrometry qHTS Assay for Modulators of WT P53-Induced Phosphatase 1 (WIP1) (AID 1347424);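 also: amount of dephosphorylated VEPPL-S-QETFS peptide product formed by WIP1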; also: potency is read from the fitted curve at half-maximal effect; as to activity change, negative = inhibition: series mostly up to about 63 µM
Chain of Protein phosphatase 1D (Homo sapiens) (O15297 whole entry, looked up): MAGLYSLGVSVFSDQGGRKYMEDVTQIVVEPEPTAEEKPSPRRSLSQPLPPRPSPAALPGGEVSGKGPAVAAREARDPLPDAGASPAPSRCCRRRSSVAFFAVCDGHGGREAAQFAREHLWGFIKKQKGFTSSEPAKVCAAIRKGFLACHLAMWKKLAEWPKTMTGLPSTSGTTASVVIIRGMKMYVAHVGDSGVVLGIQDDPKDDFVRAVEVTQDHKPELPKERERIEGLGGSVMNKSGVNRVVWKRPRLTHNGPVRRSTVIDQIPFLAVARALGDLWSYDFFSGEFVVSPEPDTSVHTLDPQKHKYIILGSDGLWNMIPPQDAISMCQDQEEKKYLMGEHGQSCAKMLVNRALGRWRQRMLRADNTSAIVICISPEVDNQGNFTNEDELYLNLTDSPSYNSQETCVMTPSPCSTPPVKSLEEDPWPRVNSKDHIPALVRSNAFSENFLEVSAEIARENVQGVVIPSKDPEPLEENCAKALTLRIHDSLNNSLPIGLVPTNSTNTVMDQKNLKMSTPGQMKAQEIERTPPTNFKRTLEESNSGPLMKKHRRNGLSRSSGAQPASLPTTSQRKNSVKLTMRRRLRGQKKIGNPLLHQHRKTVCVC
Procedure, shortened: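 10 nM WIP1 + cpd, 1 h RT; + 2 uM VEPPL-pS-QETFS, 5 min RT; stop 0.5% formic acid; labelled product standard 1 uM; RapidFire MS. Buffer 50 mM Tris pH 7.5, 30 mM MgCl2, 1 mM TCEP.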

[2] = biological target: Protein phosphatase 1D (Homo sapiens) (UniProt O15297); experiment: Rhodamine-PBP qHTS Assay for Modulators of WT P53-Induced Phosphatase 1 (WIP1) (AID 1347425)
Procedure, shortened: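 WIP1 (5 nM final) was preincubated with compound for 1 hour at room temperature. It then dephosphorylated 10 uM VEPPL-pS-QETFS peptide in Tris-HCl pH 7.5 with 30 mM MgCl2. Released Pi was detected by 10 uM Rh-PBP fluorescence (ex 525/em 598 nm) read at 1-min intervals for 11 min, as delta f1 - f0.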

[3] = Primary qHTS for inhibitors of La Crosse Virus (LACV) - induced cell death in SH-SY5Y cells (AID 1508616);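 also: top concentration of the series differs between compounds; higher means more rescue of cells from virus-induced death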
Procedure, shortened: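 SH-SY5Y cells (6000/well) plated 24 h, then given compounds by pin transfer and LACV at 0.01 MOI for 6 days at 37C. Viability measured by ATPLite luminescence, normalized to infected DMSO and uninfected DMSO.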

[4] = Primary qHTS for small molecule stabilizers of the endoplasmic reticulum resident proteome: Secreted ER Calcium Modulated Protein (SERCaMP) assay (AID 1508630)
Procedure, shortened: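 GLuc-SERCaMP-expressing SH-SY5Y cells, pretreated 16 h with compound, are challenged with thapsigargin to empty ER calcium stores; after 4 h, coelenterazine is added directly to the medium and luminescence is imaged.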

[5] = A High-Content qHTS Against Drug Library for the Identification of Small Molecules that Inhibit DYT1 Early Onset Primary Dystonia-Associated Cell Pathology (AID 1645839; calls by dose curve; also: potency is read from the fitted curve at half-maximal effect; as to % pathology change, negative = correction: series mostly up to about 46 µM)
Procedure, shortened: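 In this high-content image screen, delE TorsinA mislocalization in inducible Flp-In 293 cells is scored as %pathology, with cell count serving as the counterscreen. Compound exposure lasts 48 h under tetracycline induction in reduced-serum medium.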

[6] = biological target: Cytochrome P450 2D6 (Homo sapiens) (UniProt P10635); experiment: Cytochrome P450 family 2 subfamily D member 6 (CYP2D6) small molecule antagonists: luciferase biochemical (cell-free) qHTS assay (AID 1645840; active = well fitted curve in the direction sought with a large enough effect in the repeat runs; an effect the other way counts as inactive or inconclusive; also: nearly all actives have a fitted effect of over 55% in size; also: potency is read from the fitted curve at half-maximal effect; as to activity change, negative = inhibition: series mostly up to about 57 µM)
Chain of Cytochrome P450 2D6 (Homo sapiens) (P10635 whole entry, looked up): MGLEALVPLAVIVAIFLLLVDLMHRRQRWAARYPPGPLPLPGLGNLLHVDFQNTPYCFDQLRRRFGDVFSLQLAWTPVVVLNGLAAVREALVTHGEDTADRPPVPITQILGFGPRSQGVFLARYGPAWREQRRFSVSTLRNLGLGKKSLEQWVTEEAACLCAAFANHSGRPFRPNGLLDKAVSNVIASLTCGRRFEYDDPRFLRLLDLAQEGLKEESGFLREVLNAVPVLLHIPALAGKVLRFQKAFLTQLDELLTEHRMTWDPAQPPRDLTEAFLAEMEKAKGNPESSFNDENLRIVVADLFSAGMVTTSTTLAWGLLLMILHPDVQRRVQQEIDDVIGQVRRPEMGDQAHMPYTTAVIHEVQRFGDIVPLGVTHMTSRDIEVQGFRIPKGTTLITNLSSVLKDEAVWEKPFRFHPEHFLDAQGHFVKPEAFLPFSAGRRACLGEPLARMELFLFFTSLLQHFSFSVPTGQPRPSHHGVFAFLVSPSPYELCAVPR
Procedure, shortened: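 P450-Glo luminescent screen: recombinant CYP2D6 enzyme–proluciferin substrate mix preincubated with compound 10 min at room temperature, then NADPH regeneration added for 1 h at room temperature. Detection reagent added for 20 min; luciferin light read as relative luminescence units.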

[7] = biological target: Cytochrome P450 2C9 (Homo sapiens) (UniProt P11712); experiment: Cytochrome P450 family 2 subfamily C member 9 (CYP2C9) small molecule antagonists: luciferase biochemical (cell-free) qHTS assay (AID 1645842; active = well fitted curve in the direction sought with a large enough effect in the repeat runs; an effect the other way counts as inactive or inconclusive; also: nearly all actives have a fitted effect of over 55% in size; also: potency is read from the fitted curve at half-maximal effect; as to activity change, negative = inhibition: series mostly up to about 57 µM)
Chain of Cytochrome P450 2C9 (Homo sapiens) (P11712 whole entry, looked up): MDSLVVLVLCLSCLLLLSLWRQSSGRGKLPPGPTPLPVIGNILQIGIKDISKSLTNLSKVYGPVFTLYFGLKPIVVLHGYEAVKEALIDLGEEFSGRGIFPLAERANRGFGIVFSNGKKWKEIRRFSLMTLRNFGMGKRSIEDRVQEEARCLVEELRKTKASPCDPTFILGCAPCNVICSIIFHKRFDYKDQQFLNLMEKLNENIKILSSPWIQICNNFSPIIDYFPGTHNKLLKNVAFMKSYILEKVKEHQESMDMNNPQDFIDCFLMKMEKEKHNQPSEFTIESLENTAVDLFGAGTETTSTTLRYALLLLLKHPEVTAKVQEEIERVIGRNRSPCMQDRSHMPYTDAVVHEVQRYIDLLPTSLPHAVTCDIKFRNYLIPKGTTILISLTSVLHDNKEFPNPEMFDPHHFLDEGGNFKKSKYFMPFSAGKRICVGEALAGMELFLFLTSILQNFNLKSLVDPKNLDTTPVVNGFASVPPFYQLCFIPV
Procedure, shortened: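 Luminescence, after 20 min with luciferin detection reagent, reflected CYP2C9 turnover during a 1 h NADPH-driven reaction at 37C. Enzyme-substrate mix contained 0.4% bovine serum albumin and was preincubated with compound 10 min at room temperature.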

[8] = biological target: Calcium and integrin-binding protein 1 (Homo sapiens) (UniProt Q99828); experiment: Primary qHTS for Identification of Calcium Integrin Binding Protein 1 (CIB1) Competitor (AID 1508620);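 also: GST tagged CIB1 binding a fluorescein labelled alphaIIb integrin peptide tracer; top concentration of the series differs between compounds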
Chain of Calcium and integrin-binding protein 1 (Homo sapiens) (Q99828 whole entry, looked up): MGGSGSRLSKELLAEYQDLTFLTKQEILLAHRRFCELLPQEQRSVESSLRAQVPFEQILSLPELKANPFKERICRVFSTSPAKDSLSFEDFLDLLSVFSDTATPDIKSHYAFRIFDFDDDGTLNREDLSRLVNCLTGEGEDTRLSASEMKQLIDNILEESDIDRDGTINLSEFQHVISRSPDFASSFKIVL
Procedure, shortened: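 CIB1-GST (1 uM final) and compound incubated 15 min at room temperature before adding FITC-alphaIIb peptide tracer (100 nM final). Competition for binding read by fluorescence polarization (ex 480, em 540) after another 15 min at room temperature.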

[9] = qHTS to identify inhibitors of the type 1 interferon - major histocompatibility complex class I in skeletal muscle: primary screen against the NCATS Mechanism Interrogation Plate v5.0 (MIPE) Libary (AID 1347411); also: nearly all actives have a fitted effect of over 65% in size
Procedure, shortened: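 Immortalized human myoblasts (C25cl48) with HiBit knocked into endogenous HLA-B*08:01 were stimulated with 4 ng/ml IFN-beta and given compounds in 11-point 1:3 titration from 46 uM. After 24 h at 37 C, lytic HiBiT luminescence was read.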

[10] = biological target: N-terminal Xaa-Pro-Lys N-methyltransferase 1 (Homo sapiens) (UniProt Q9BV86); experiment: Confirmatory qHTS for Inhibitors of N-terminal methyltransferase 1 (NTMT1): MTaseGlo Assay (AID 1645874); details: NTMT1 enzyme, MTase-Glo SAH luminescence; also: potency is read from the fitted curve at half-maximal effect; nearly all actives have a fitted effect of over 65% in size
Chain of N-terminal Xaa-Pro-Lys N-methyltransferase 1 (Homo sapiens) (Q9BV86 whole entry, looked up): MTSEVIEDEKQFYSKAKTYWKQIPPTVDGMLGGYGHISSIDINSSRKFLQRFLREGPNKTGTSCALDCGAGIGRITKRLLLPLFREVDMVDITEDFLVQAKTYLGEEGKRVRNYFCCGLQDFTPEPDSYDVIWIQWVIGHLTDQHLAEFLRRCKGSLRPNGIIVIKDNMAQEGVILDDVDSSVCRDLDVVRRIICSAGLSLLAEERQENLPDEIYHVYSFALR
Procedure, shortened: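 NTMT1 (125 nM) preincubated 15 min with compound and 100 uM SAM, then 1 uM SPKRIA peptide added for 30 min at room temperature. SAH detected by MTase-Glo luminescence; normalized to no-enzyme and DMSO controls, fitted to 4-parameter Hill.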

[11] = Counterscreen qHTS for small molecule stabilizers of the endoplasmic reticulum resident proteome: GLuc-NoTag assay (AID 1508627); also: potency is read from the fitted curve at half-maximal effect;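 as to activity change, negative = inhibition: SH-SY5Y cells given compound then 100 nM thapsigargin to empty ER calcium; series mostly up to about 76 µM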
Procedure, shortened: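 Luminescence of Gaussia luciferase secreted into the medium (coelenterazine, 0.07x final, unlysed cells) was the read-out. Human SH-SY5Y neuroblastoma cells constitutively secreting untagged GLuc received compound for 19 h, then 100 nM thapsigargin for 4 h.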

[12] = Confirmatory qHTS for small molecule stabilizers of the endoplasmic reticulum resident proteome: Secreted ER Calcium Modulated Protein (SERCaMP) assay (AID 1508628); also: series mostly up to about 76 µM; nearly all actives have a fitted effect of over 40% in size
Procedure, shortened: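 SH-SY5Y cells stably expressing GLuc-SERCaMP, treated 16 h with compound (primary 1.53, 7.67, 38.3 uM; confirmation 11 concentrations, up to 76.6 uM), then 100 nM thapsigargin for 4 h. Secreted Gaussia luciferase in medium read by coelenterazine luminescence.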

[13] = Cell Viability qHTS for small molecule stabilizers of the endoplasmic reticulum resident proteome (AID 1508629); details: cell viability counter-screen, 100 nM thapsigargin for final 4 h;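 also: compound exposure about 46 h in total before the viability read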; also: potency is read from the fitted curve at half-maximal effect;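 as to max response: human SH-SY5Y neuroblastoma cells carrying the GLuc-SERCaMP reporter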
[14] = biological target: Cytochrome P450 3A4 (Homo sapiens) (UniProt P08684); experiment: Cytochrome P450 family 3 subfamily A member 4 (CYP3A4) small molecule antagonists: luciferase qHTS assay (AID 1645841; active = well fitted curve in the direction sought with a large enough effect in the repeat runs; an effect the other way counts as inactive or inconclusive; also: nearly all actives have a fitted effect of over 45% in size)
Chain of Cytochrome P450 3A4 (Homo sapiens) (P08684 whole entry, looked up): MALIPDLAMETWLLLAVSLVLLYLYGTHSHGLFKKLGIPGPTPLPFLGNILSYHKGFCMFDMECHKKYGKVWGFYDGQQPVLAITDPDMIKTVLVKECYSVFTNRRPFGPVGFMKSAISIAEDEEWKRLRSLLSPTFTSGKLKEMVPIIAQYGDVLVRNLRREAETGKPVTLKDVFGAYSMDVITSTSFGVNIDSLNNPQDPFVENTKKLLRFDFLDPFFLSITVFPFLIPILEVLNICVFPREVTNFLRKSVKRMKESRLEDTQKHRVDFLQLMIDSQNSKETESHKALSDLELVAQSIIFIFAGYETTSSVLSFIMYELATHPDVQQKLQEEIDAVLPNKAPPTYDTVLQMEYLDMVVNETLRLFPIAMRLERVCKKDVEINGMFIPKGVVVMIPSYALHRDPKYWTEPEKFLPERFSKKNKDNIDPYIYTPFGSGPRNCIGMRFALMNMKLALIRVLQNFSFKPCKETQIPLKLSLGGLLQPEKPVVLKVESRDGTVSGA
Procedure, shortened: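 Luminescent CYP3A4 activity readout: compounds plus enzyme-substrate mix 10 min at room temperature, reaction started with NADPH regenerating system for 1 h, stopped with detection reagent, read after 20 min. Ketoconazole served as control.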

## O=C(O)Cc1ccc(-c2ccccc2)cc1
[1]
  Potency: inactive
[2]
  outcome: inactive
[3]
  Potency: inactive
[4]
  Potency: inactive
[5]
  Potency: inactive
[6]
  Potency: inactive
[7]
  Potency: inactive

## CC(=O)SCC(CC(=O)c1ccc(C)cc1)C(=O)O (stereo not drawn)
[1]
  Potency: inactive
[2]
  outcome: inactive
[3]
  Potency: inactive
[8]
  Potency: inactive
[5]
  Potency: inactive
[6]
  Potency: inactive

## COC(=O)Nc1nc2ccc(C(=O)C3CC3)cc2[nH]1
[1]
  Potency: inactive
[2]
  outcome: inactive
[4]
  Potency: inactive
[6]
  Potency: inactive
[7]
  Potency: inactive

## C=CCc1cccc(/C=N/NC(=O)CN2CCN(Cc3ccccc3)CC2)c1O
[9]
  Potency: inactive
[4]
  Potency: inactive

## CC(C(=O)O)c1ccc(C(=O)c2cccs2)cc1 (stereo not drawn)
[1]
  Potency: inactive
[2]
  outcome: inactive
[3]
  Potency: inactive
[8]
  Potency: inactive
[4]
  Potency: inactive
[5]
  Potency: inactive
[6]
  Potency: inactive
[7]
  Potency: 7.76 µM (active)

## O=C(CCN1CCN(CCO)CC1)N1c2ccccc2Sc2ccc(C(F)(F)F)cc21
[1]
  Potency: inactive
[2]
  outcome: inactive
[3]
  Potency: inactive
[8]
  Potency: inactive
[4]
  Potency: inactive
[5]
  Potency: inactive
[6]
  Potency: inactive
[7]
  Potency: inactive

## Nc1ccc(O)c(C(=O)O)c1
[1]
  Potency: 17.8 µM (active)
[3]
  Potency: inactive
[4]
  Potency: inactive
[5]
  Potency: inactive
[6]
  Potency: inactive
[7]
  Potency: inactive

## Nc1c(CC(=O)O)cccc1C(=O)c1ccc(Br)cc1
[2]
  outcome: inactive
[3]
  Potency: inactive
[8]
  Potency: inactive
[5]
  Potency: inactive
[6]
  Potency: inactive
[7]
  Potency: inactive

## CC(=O)c1ccc(OCC(=O)N2CCCCC2)cc1
[2]
  outcome: inactive
[3]
  Potency: inactive
[5]
  Potency: inactive
[6]
  Potency: inactive
[7]
  Potency: inactive

## Cc1ccc(O)c(-n2nc3ccccc3n2)c1
[2]
  outcome: inactive
[3]
  Potency: inactive
[4]
  Potency: inactive
[5]
  Potency: inactive
[7]
  Potency: 4.36 µM (active)

## O=C(O)Cc1cccc(-c2cc(CCCCCCc3ccc(O[C@H]4O[C@H](CO)[C@@H](O)[C@H](O)[C@@H]4O)c(-c4cccc(CC(=O)O)c4)c3)ccc2O[C@H]2O[C@H](CO)[C@@H](O)[C@H](O)[C@@H]2O)c1
[2]
  activity change, negative = inhibition: -0.323% [at 0.575 µM]
[3]
  activity change: -19% [at 0.0343 µM]
[8]
  activity change, negative = inhibition: -8.49% [at 1.07 µM]
[4]
  activity change, negative = inhibition: -18.9% [at 0.478 µM]
[5]
  % pathology change, negative = correction: -6.26% [at 0.369 µM]
[6]
  activity change, negative = inhibition: -6.59% [at 0.91 µM]
[7]
  activity change, negative = inhibition: 11.7% [at 0.91 µM]

## CCCOC(=O)c1ccc(O)cc1
[2]
  outcome: inactive
[3]
  Potency: inactive
[8]
  Potency: inactive

## CN(C)[C@@H]1C(=O)C(C(=O)NCN2CCCC2)=C(O)[C@@]2(O)C(=O)C3=C(O)c4c(O)cccc4[C@@](C)(O)C3C[C@@H]12 (stereo partly drawn)
[2]
  outcome: inactive
[3]
  Potency: inactive
[4]
  Potency: inactive
[5]
  Potency: inactive
[7]
  Potency: inactive

## Cc1nc2ccccc2n1Cc1ccc(Cl)cc1
[2]
  outcome: inactive
[3]
  Potency: inactive
[4]
  Potency: inactive
[5]
  Potency: inactive
[6]
  Potency: 7.76 µM (active)
[7]
  Potency: 11 µM (active)

## O=c1cc(-c2ccccc2)oc2ccccc12
[2]
  outcome: inactive
[3]
  Potency: inactive
[8]
  Potency: inactive
[7]
  Potency: 15.4 µM (active)
[10]
  Potency: 50.1 µM (active)

## CC1(C)S[C@@H]2[C@H](NC(=O)[C@H](N)c3ccccc3)C(=O)N2[C@H]1C(=O)O
[2]
  outcome: inactive
[3]
  Potency: inactive
[5]
  Potency: inactive
[6]
  Potency: inactive

## Cc1cc(O)c2ccccc2c1O
[2]
  outcome: inactive
[3]
  Potency: inactive
[8]
  Potency: inactive
[4]
  Potency: inactive
[6]
  Potency: 11 µM (active)

## CO[C@@]1(NC(=O)Cc2cccs2)C(=O)N2C(C(=O)O)=C(COC(N)=O)CS[C@@H]21
[2]
  outcome: inactive
[3]
  Potency: inactive
[8]
  Potency: inactive
[5]
  Potency: inactive
[6]
  Potency: inactive
[7]
  Potency: inactive

## COc1cc(NC(C)CCCN)c2ncccc2c1 (stereo not drawn)
[1]
  Potency: inactive
[3]
  Potency: inactive
[11]
  Potency: 44.7 µM (active)
[12]
  Potency: inactive

## O=C(O)Cc1ccc2c(c1)C(=O)c1ccccc1CO2
[2]
  outcome: inactive
[3]
  Potency: inactive
[8]
  Potency: inactive
[11]
  Potency: inactive
[12]
  Potency: inactive
[13]
  max response: 16.2%
[5]
  Potency: inactive
[6]
  Potency: inactive
[7]
  Potency: inactive

## N=C(N)N
[2]
  outcome: inactive
[3]
  Potency: inactive
[8]
  Potency: inactive
[5]
  Potency: inactive
[6]
  Potency: inactive
[14]
  outcome: inactive
[7]
  Potency: inactive

## Nc1nc2ccc([N+](=O)[O-])cc2s1
[1]
  Potency: inactive
[3]
  Potency: inactive
[8]
  Potency: inactive
[5]
  Potency: inactive

## CCOC(=O)c1ccccc1O
[2]
  outcome: inactive
[3]
  Potency: inactive
[8]
  Potency: inactive
[5]
  Potency: inactive
[6]
  Potency: inactive
[14]
  outcome: inactive
[7]
  Potency: inactive

## N=C1N=C(N)c2cc3ccccc3cc21
[2]
  outcome: inactive
[3]
  Potency: inactive
[8]
  Potency: inactive
[11]
  Potency: 89.1 µM (active)
[13]
  Potency: 39.8 µM (active)
[5]
  Potency: 35.5 µM (active)
[6]
  Potency: 31.7 µM (active)
[7]
  Potency: inactive
